Laboratory results: PubChem BioAssay (NCATS)
Inconclusive results are not listed. Active and inactive are the calls of the source. Unless noted, the call rests on the fitted dose curve; in most records, active means well fitted curve in either direction with a large enough effect (not every such curve was filed as active); inconclusive means small, poorly fitted or top-dose-only effect, or another doubt; inactive means flat fitted curve, though single readings scatter.

Assays:
[1] = target: Cytochrome P450 1A2 (Homo sapiens) (UniProt P05177); experiment: p450-cyp1a2 (AID 410; calls by dose curve; further: potency means the concentration at half of the fitted maximal effect;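 on activity change, negative = inhibition: -100% = full effect of reference inhibitor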)
How it was run: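 20nM CYP1A2 with 100uM Luciferin-ME (at Km) in 100mM KPO4; compound preincubated 10 min, NADPH regeneration added, 60 min at room temperature. Luciferin quantified by luminescence after detection reagent; normalized to 57 uM furafylline.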

[2] = NFAT Signaling Pathway (AID 444);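 further: carbachol stimulus at about its EC50 of 1 µM final; on the % scale 0 is the no-effect control and ±100 the full control effect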
How it was run: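 Jurkat cells carrying an NFAT-driven β-lactamase reporter and co-transfected muscarinic M1 receptor were treated with compound plus carbachol (1 uM final, an EC50 level) for 5 h at 37 °C. CCF4 loading followed for 1 h at RT; 460/530 nm ratio gave %activity.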

[3] = Stat Signaling Pathway (AID 446);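 further: ME-180 cervical cancer cells given 40 pM IL-6 alongside compound; SIE-controlled beta-lactamase reporter measured as 460/530 nm FRET emission ratio; on the % scale 0 is the no-effect control and ±100 the full control effect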
How it was run: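 ME-180 SIE-bla cells; overnight plating; cpd + IL-6 40 pM, 5 h, 37 C; LiveBLAzer 2.5 h RT; 460/530 nm emission ratio. Normalized to 300 pM IL-6 and 125 nM JAK inhibitor controls.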

[4] = target: Glucocorticoid receptor (Homo sapiens) (UniProt P04150); experiment: GR-GFP Redistribution (AID 450;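 active means compounds whose dose series gives a full or clear partial fitted curve of increased nuclear translocation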; further: potency means the concentration at half of the fitted maximal effect); conditions: U2OS GR-GFP nuclear translocation, laser cytometry, 2 h
[5] = target: Glucocorticoid receptor (Homo sapiens) (UniProt P04150); experiment: GR-EFC Redistribution (AID 451; calls by dose curve; further: potency means the concentration at half of the fitted maximal effect); conditions: CHO-K1 GR-EFC translocation, beta-gal luminescence, 2 h
How it was run: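 CHO-K1 cells stably expressing nuclear-localized β-gal enzyme acceptor and GR fused C-terminally to the enzyme donor fragment; ligand-driven nuclear translocation restores β-gal by complementation. Compounds titrated up to 46 uM final, 2 h at 37 °C; luminescence read.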

[6] = target: Mitogen-activated protein kinase 10 (Mus musculus) (UniProt Q61831); experiment: JNK3 AlphaScreen Assay (AID 530);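 further: kinase came from lysate of stimulated human HepG2 cells; signal reports phosphorylation of biotinylated GST-cJun 1-79 at Ser73 with 10 µM ATP; series mostly up to about 57 µM; on the % scale 0 is the no-effect control and ±100 the full control effect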
How it was run: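 Inhibitors reduce antibody binding to phosphorylated biotin-cJun, lowering AlphaScreen luminescence. Lysates from HepG2 cells pre-activated by IL-1beta plus TNF-alpha supplied JNK3; compounds were titrated.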

[7] = target: 3',5'-cyclic-AMP phosphodiesterase 4B (Homo sapiens) (UniProt Q07343); experiment: qHTS Assay for Inhibitors of PDE-IV (AID 607; active means well fitted activation curve with a large enough effect in the main read-out, with a control signal flat, not every such curve was filed as active; further: % of control where 0% means no effect)
How it was run: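 ACTOne HEK293 cells carry a modified cAMP-gated CNG channel and express endogenous PDE4; plated 1000 cells/well, compounds up to 22.9 uM final. Membrane-potential dye fluorescence (ex 535/em 590) was read; parental cells received 10 uM forskolin + 100 uM RO 20-1724.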

[8] = target: Guanine nucleotide-binding protein G(i) subunit alpha-1 (Homo sapiens) (UniProt P63096); experiment: qHTS Assay for Inhibitors of RGS12 GoLoco Motif Activity (Green Fluorophore) (AID 879; active means well fitted curve in the direction sought with a large enough effect; an effect the other way counts as inactive or inconclusive;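 further: 0% = labeled peptide with Gαi1 and full inhibition = labeled peptide alone without protein; negative values mean loss of peptide binding seen as reduced polarization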)
How it was run: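 Fluorescence polarization assay: 50 nM Gαi1 with 10 nM FITC-labeled RGS12 GoLoco peptide in 10 mM Tris pH 7.5, 150 mM NaCl, 0.1 mM GDP, 0.05% NP40, 10 min at room temperature with compound.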

[9] = target: Cytochrome P450 3A4 (Homo sapiens) (UniProt P08684); experiment: qHTS Assay for Activators of Cytochrome P450 3A4 (AID 885; active means well fitted curve in the direction sought with a large enough effect; an effect the other way counts as inactive or inconclusive; further: nearly all actives have a fitted effect of over 65% in size)
How it was run: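 20nM CYP3A4 + 25uM Luciferin-PPXE (=KM), 200mM KPO4; cpd 10 min RT; NADPH regen, 60 min RT; stop w/ detection buffer, 20 min; luminescence. Normalized to 57 uM ketoconazole.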

[10] = qHTS Assay for Identification of Small Molecule Antagonists for NFkB Signaling Pathway (AID 895; active means well fitted inhibition curve with a large enough effect in the signal ratio, with a control signal flat, not every such curve was filed as active; the % refers to the signal ratio; further: on the % scale 0 is the no-effect control and ±100 the full control effect)
How it was run: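 NFkB-bla ME-180 cervical carcinoma cells with beta-lactamase reporter under NFkB response element; compounds added, then TNF alpha at 10 pM final (EC50), 5 h at 37 C. LiveBLAzer substrate 2 h, room temperature; emission 460/530 nm at 405 nm excitation.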

[11] = qHTS Assay for Identification of Small Molecule Agonists for Thrombopoietin (TPO) Signaling Pathway (AID 917; active means well fitted curve in the direction sought with a large enough effect; an effect the other way counts as inactive or inconclusive; further: potency means the concentration at half of the fitted maximal effect); conditions: TPO signaling pathway reporter cells, agonist qHTS; stimulated with TPO at its EC50
How it was run: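 Activators of TPO signaling were sought in murine Ba/F3 cells transfected with the human receptor, using a luciferase gene driven by the Glycoprotein IIb promoter; 24-hr compound exposure at 37 C alongside 26 pM TPO, in IL-3-free medium.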

[12] = target: Muscarinic acetylcholine receptor M1 (Rattus norvegicus) (UniProt P08482); experiment: qHTS Assay for Antagonists of Acetylcholine Muscarinic M1 Receptor: Measurement of IP-One Response (AID 944; active means well fitted curve in the direction sought with a large enough effect; an effect the other way counts as inactive or inconclusive; further: nearly all actives have a fitted effect of over 75% in size)
How it was run: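 CHO cells stably expressing rat M1, pretreated 10 min with compound, then stimulated 30 min with carbachol at EC80 (200 nM) in LiCl-containing buffer pH 7.4; IP1 accumulation read by HTRF competition (665/620 nm).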

[13] = target: Pyruvate kinase (Leishmania mexicana) (UniProt Q27686); experiment: qHTS Validation Assay for Inhibitors of Leishmania Mexicana Pyruvate Kinase (AID 945; active means well fitted curve in the direction sought with a large enough effect; an effect the other way counts as inactive or inconclusive;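 further: 0% = DMSO only neutral control wells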)
How it was run: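 Eight-point qHTS titrations; enzyme 0.2 nM LmPYK (E451W mutant); substrates 0.5 mM PEP, 0.1 mM ADP; 7 mM MgCl2; 1 h room temperature; PKLight luminescence normalized to neutral control.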

[14] = target: Pyruvate kinase PKM (Homo sapiens) (UniProt P14618); experiment: qHTS Assay for Activators of Human Muscle Pyruvate Kinase (AID 954; active means well fitted curve in the direction sought with a large enough effect, not every such curve was filed as active;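 further: 0% = uninhibited enzyme and -100% = no enzyme or full thiadiazolimine inhibition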)
How it was run: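 Luminescence from a luciferase ATP-detection/stop reagent reported PKM2 activity. Reactions contained 0.1 nM purified human enzyme, 0.5 mM PEP, 0.1 mM ADP and 7 mM MgCl2 at pH 7.2, run 1 h at RT.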

[15] = AP1 Signaling Pathway (AID 357)
How it was run: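 Read-out was the 460nm/530nm emission ratio (excitation 405nm) after CCF4 loading for 2.5 hours at room temperature. Cells carried an AP-1-driven beta-lactamase reporter, were stimulated with EC50 EGF plus compound for 5 hours, and AC50 values came from titrations.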

[16] = Confirmation and Secondary Assay for Modulators of Hemoglobin Beta Chain Splicing at IVS2 654 locus (AID 910; active means well fitted curve in the direction sought with a large enough effect; an effect the other way counts as inactive or inconclusive;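 further: per-well total GFP intensity by laser scanning cytometry after 2-day treatment; % of control where 0% means no effect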)
How it was run: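 HeLa cells stably carrying EGFP interrupted by mutant beta-globin IVS2-654 intron (CMV-driven) were treated with compound for 2 days at 37C; corrected splicing was scored as total peak GFP intensity per well (488 nm excitation, 500-520 nm emission).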

[17] = Confirmation and Secondary Assay for Modulators of Hemoglobin Beta Chain Splicing at IVS2 705 locus (AID 930; active means well fitted curve in the direction sought with a large enough effect; an effect the other way counts as inactive or inconclusive;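 further: HeLa cells stably expressing the EGFP-705 splicing reporter; GFP fluorescence per well restored by corrected splicing of the IVS2-705 intron in EGFP; series mostly up to about 46 µM; % of control where 0% means no effect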)
How it was run: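 HeLa IVS2-705 EGFP reporter cells, 500/well, compound 2 d at 37C; correct splicing yields fluorescent EGFP. Control: 500 nM antisense PNA. Read-out: total peak GFP intensity.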

[18] = target: Lysosomal acid glucosylceramidase (Homo sapiens) (UniProt P04062); experiment: Glucocerebrosidase-p2 (AID 348; in the data active means potency below about 10 µM; further: potency means the concentration at half of the fitted maximal effect); conditions: purified GBA, blue fluorogenic substrate, 40 min
How it was run: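 Compounds titrated from 0.6 nM upwards against 0.2 nM enzyme in pH 5.9 citric acid/KH2PO4, taurocholate, tween-20; blue fluorogenic substrate 80 uM, 40 min room temperature, stopped and read Ex 365/Em 440 for AC50.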

[19] = target: Cytochrome P450 2C19 (Homo sapiens) (UniProt P33261); experiment: qHTS Assay for Inhibitors and Substrates of Cytochrome P450 2C19 (AID 899; active means well fitted curve in the direction sought with a large enough effect; an effect the other way counts as inactive or inconclusive; further: on the % scale 0 is the no-effect control and ±100 the full control effect; nearly all actives have a fitted effect of over 60% in size)
How it was run: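 In 50mM KPO4, the reaction held 5nM enzyme and KM-level (10uM) Luciferin-H EGE; it ran 60 min at 37C after NADPH regeneration and a 10 min compound preincubation. Luminescence values were scaled to 57uM ketoconazole as complete inhibition.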

[20] = target: Cytochrome P450 3A4 (Homo sapiens) (UniProt P08684); experiment: qHTS Assay for Inhibitors and Substrates of Cytochrome P450 3A4 (AID 884; active means well fitted curve in the direction sought with a large enough effect; an effect the other way counts as inactive or inconclusive; further: nearly all actives have a fitted effect of over 50% in size; further: potency means the concentration at half of the fitted maximal effect)
How it was run: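 20 nM human CYP3A4 with 25 uM Luciferin-PPXE (at KM) in 200 mM KPO4, preincubated 10 min with compound; NADPH regeneration started a 60 min RT reaction. Luciferin detected by luminescence, normalized to 57 uM ketoconazole as full inhibition.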

Glucocorticoid receptor (Homo sapiens), sequence (P04150 whole entry, looked up, the tested form may be a part): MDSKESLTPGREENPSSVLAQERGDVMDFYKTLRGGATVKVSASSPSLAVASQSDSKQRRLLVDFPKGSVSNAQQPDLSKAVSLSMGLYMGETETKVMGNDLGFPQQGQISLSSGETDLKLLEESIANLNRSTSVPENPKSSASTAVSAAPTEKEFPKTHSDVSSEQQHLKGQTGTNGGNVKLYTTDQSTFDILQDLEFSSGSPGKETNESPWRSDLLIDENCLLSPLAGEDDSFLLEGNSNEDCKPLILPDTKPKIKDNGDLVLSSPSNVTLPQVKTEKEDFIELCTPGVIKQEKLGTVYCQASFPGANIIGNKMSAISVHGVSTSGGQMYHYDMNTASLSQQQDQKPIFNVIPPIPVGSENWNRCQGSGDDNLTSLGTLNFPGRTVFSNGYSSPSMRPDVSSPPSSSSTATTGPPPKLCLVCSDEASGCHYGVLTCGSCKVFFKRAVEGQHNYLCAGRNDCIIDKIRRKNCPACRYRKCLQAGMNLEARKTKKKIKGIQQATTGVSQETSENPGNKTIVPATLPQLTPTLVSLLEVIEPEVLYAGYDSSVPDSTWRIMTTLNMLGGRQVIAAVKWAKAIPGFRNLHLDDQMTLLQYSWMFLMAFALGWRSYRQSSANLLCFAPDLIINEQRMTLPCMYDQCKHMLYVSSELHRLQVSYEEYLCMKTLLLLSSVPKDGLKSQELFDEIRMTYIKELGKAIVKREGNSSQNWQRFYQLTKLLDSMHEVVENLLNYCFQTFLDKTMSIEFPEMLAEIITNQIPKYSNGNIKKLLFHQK
3',5'-cyclic-AMP phosphodiesterase 4B (Homo sapiens), sequence (Q07343 whole entry, looked up): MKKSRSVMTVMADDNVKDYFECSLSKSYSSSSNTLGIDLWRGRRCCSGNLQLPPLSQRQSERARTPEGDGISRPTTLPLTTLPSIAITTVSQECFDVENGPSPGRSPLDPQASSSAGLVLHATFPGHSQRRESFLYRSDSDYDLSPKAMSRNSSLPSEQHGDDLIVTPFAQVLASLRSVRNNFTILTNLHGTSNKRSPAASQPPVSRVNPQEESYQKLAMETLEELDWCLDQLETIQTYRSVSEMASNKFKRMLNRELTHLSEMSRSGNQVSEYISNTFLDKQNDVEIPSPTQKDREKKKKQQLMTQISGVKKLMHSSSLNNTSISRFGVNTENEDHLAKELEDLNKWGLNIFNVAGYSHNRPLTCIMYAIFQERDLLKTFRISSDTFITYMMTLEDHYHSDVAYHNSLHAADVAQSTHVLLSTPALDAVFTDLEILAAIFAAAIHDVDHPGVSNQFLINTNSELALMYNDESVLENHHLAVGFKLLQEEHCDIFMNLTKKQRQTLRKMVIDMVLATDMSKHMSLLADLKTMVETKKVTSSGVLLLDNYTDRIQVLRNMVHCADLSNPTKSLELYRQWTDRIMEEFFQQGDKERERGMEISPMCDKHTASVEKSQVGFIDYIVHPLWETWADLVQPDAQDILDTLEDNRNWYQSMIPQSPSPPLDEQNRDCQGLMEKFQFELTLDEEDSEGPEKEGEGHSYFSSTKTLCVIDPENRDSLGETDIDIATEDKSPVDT
Cytochrome P450 3A4 (Homo sapiens), sequence (P08684 whole entry, looked up): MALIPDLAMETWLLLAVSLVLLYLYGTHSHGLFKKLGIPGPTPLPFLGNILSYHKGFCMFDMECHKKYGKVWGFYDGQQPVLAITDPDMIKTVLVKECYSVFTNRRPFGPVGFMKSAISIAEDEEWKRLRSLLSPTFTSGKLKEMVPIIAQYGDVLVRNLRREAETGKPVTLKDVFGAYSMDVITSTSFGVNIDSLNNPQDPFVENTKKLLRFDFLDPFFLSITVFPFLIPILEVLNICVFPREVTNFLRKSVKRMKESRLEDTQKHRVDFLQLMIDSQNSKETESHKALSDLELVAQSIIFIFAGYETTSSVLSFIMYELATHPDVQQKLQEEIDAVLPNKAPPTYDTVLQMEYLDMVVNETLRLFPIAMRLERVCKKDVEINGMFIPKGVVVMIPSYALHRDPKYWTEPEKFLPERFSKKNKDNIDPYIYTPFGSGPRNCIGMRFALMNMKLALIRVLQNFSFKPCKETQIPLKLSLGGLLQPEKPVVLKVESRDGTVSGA
Cytochrome P450 1A2 (Homo sapiens), sequence (P05177 whole entry, looked up): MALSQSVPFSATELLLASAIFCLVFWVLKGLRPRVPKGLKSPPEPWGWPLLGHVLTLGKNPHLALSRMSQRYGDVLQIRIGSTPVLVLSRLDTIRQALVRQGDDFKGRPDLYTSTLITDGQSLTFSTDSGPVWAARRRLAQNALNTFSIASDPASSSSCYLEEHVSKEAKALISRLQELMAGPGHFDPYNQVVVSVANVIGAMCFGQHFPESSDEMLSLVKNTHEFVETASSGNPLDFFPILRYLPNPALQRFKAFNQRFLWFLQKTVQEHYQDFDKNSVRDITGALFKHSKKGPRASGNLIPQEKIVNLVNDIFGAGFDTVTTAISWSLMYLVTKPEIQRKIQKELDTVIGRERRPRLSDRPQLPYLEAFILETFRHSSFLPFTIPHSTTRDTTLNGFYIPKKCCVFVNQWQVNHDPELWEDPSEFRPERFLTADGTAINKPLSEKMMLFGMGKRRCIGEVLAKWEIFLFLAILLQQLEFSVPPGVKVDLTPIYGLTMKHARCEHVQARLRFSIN
Lysosomal acid glucosylceramidase (Homo sapiens), sequence (P04062 whole entry, looked up): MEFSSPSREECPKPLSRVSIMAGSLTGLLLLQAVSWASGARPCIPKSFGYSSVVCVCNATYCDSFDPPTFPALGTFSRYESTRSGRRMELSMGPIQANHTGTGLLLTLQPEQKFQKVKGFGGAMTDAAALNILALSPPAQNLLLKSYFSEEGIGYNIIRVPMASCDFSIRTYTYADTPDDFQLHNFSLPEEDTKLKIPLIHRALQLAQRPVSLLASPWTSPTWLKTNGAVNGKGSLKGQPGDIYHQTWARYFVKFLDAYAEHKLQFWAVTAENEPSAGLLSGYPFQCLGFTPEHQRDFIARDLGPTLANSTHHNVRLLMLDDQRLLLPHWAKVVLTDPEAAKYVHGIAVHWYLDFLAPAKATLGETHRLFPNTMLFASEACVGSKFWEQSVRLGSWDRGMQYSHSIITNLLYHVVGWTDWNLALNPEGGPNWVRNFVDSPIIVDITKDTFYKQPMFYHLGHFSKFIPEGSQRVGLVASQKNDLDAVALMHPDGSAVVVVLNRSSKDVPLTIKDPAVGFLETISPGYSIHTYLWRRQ
Pyruvate kinase PKM (Homo sapiens), sequence (P14618 whole entry, looked up): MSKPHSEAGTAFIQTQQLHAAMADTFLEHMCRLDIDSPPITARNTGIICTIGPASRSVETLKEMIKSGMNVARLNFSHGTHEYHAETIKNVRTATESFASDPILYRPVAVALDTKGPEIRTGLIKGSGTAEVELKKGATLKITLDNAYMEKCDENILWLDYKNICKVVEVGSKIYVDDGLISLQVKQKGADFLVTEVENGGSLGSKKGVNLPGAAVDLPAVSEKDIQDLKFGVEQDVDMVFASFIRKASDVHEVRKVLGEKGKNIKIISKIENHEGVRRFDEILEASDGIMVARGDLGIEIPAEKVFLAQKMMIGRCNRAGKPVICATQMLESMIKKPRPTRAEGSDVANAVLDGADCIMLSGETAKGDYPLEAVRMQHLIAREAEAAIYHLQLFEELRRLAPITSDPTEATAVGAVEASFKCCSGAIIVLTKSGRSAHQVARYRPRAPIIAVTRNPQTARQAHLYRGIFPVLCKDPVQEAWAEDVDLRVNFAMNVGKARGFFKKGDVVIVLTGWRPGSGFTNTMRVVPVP
Pyruvate kinase (Leishmania mexicana), sequence (Q27686 2-499 E452W): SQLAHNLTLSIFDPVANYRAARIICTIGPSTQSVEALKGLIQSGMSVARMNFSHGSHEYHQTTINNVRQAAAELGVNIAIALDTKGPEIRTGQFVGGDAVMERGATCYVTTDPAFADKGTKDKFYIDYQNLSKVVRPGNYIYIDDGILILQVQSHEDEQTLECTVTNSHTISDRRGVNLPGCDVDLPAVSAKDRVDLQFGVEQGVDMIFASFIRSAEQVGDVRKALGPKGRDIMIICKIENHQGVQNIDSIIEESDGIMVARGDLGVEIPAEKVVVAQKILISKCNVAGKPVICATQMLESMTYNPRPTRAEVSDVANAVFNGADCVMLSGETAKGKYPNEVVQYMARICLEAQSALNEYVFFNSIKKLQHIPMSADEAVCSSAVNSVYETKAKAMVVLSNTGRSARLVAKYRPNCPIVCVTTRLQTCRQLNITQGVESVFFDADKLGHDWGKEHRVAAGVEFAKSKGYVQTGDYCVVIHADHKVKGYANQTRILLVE
Muscarinic acetylcholine receptor M1 (Rattus norvegicus), sequence (P08482 whole entry, looked up): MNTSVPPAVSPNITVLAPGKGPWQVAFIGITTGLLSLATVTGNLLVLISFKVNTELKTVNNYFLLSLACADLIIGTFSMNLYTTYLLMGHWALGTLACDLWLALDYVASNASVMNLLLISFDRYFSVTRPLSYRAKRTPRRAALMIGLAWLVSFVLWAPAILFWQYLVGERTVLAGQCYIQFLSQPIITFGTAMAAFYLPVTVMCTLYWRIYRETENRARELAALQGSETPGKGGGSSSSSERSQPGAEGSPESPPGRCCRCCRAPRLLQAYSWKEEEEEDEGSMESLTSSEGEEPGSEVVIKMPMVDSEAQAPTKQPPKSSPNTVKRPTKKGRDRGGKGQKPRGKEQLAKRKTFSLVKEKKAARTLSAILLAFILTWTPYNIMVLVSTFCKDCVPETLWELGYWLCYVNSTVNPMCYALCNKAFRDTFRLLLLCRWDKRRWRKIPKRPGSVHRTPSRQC
Guanine nucleotide-binding protein G(i) subunit alpha-1 (Homo sapiens), sequence (P63096 whole entry, looked up): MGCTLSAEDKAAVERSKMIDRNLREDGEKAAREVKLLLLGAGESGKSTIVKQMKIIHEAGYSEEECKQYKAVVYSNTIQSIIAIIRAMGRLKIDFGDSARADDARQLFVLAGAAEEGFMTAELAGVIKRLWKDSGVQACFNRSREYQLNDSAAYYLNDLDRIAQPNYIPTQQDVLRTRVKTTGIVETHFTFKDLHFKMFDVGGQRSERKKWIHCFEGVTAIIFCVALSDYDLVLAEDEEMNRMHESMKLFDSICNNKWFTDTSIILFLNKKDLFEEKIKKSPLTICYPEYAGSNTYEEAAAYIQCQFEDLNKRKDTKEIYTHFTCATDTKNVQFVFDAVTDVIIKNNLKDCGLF

O=c1c2ccccc2nc2n1CCc1c-2[nH]c2ccccc12
active: Potency [1] 0.316 µM | Potency [11] 0.316 µM
inactive: outcome [2] | outcome [3] | Potency [4] > 46 µM | Potency [5] > 46 µM | outcome [6] | outcome [7] | outcome [8] | outcome [9] | outcome [10] | outcome [12] | outcome [13] | outcome [14]

Nc1ccc(S(=O)(=O)Nc2ncccn2)cc1
inactive: outcome [15] | Potency [1] | outcome [2] | outcome [3] | outcome [6] | outcome [7] | outcome [16] | outcome [17]

O=C(O)[C@H](Cc1c[nH]c2ccccc12)N1C(=O)c2ccccc2C1=O
inactive: Potency [18] > 11.4 µM | outcome [15] | activity change, negative = inhibition [1] -8.3% [at 2.29 µM] | outcome [2] | outcome [3] | Potency [4] > 46 µM | Potency [5] > 9.22 µM | activity change, negative = inhibition [6] -0.545% [at 11.4 µM] | outcome [7] | outcome [19]

CN(C)CCCN=c1c2ccccc2n(C)c2[nH]c(=O)n(C)c(=O)c12
inactive: Potency [18] > 11.4 µM | outcome [15] | Potency [4] > 46 µM | Potency [5] > 9.22 µM | activity change, negative = inhibition [6] 0.481% [at 11.4 µM] | outcome [7]
active: Potency [1] 5.01 µM

CC[C@@]1(O)C(=O)OCc2c1cc1n(c2=O)Cc2cc3cc(O)ccc3nc2-1
inactive: outcome [17]

O=C(O)c1ccc2cc(-c3ccc(O)c(C45CC6CC(CC(C6)C4)C5)c3)ccc2c1
inactive: outcome [9]
active: Potency [20] 31.6 µM

CC(C)c1ccc(Cn2ccc3c4c(N)nc(NC5CC5)nc4ccc32)cc1
inactive: Potency [4] > 46 µM | Potency [5] > 46 µM | outcome [6] | outcome [9]
active: Potency [1] 1.58 µM | Potency [20] 6.31 µM

C[C@H]1C[C@@H]2[C@@H]([C@@H](O)C[C@@]3(C)[C@H]2CC[C@]3(O)C(=O)CO)[C@@]2(C)C=CC(=O)C=C12
inactive: outcome [15] | outcome [2] | outcome [3] | outcome [6] | outcome [7]

Cc1coc2c1C(=O)C(=O)c1c-2ccc2c1CCCC2(C)C
inactive: Potency [20] | outcome [16] | outcome [17]

COC(=O)C[C@](O)(CCCC(C)(C)O)C(=O)O[C@@H]1C(OC)=C[C@]23CCCN2CCc2cc4c(cc2[C@H]13)OCO4
inactive: Potency [1] | Potency [4] > 46 µM | Potency [5] > 46 µM | outcome [6] | outcome [7]

COc1c(N2C[C@@H]3CCCN[C@H]3C2)c(F)cc2c(=O)c(C(=O)O)cn(C3CC3)c12
inactive: Potency [20] | outcome [16] | outcome [17]
